The structures appear in SMILES notation. Results filed as inconclusive are left out. A call without a number means that no potency is given here. A number with no mark means an inactive call. The source made the active and inactive calls. The call rests on the fitted dose curve; in most records, active means well fitted inhibition curve with a large enough effect; inconclusive means small, poorly fitted or top-dose-only effect; inactive means flat fitted curve, though single readings scatter. *1 amine or outer side, *2 acyl side, *3 side chain or, on linkers, in order; H or OH if unused. Where a SMILES comes first, the peptide text is derived from it. Bridges are numbered along the chain shown (N, C = ends). [ ]: non-standard residue; d: D form. The star is where a group is joined. ξ: configuration not given here. X10 = NC1=NCCC(C(N[*:1])C(=O)[*:2])N1; ΔAla(3-NHCONH2) = NC(=O)NC=C(N)C(=O)O; ξβ3hOrn = NCCCC(N)CC(=O)*; Dap = NC[CH](N)C(=O)O
Potency means the concentration at half of the fitted maximal effect.

Sequence of Calcium and integrin-binding protein 1 (Homo sapiens) (Q99828 whole entry, looked up): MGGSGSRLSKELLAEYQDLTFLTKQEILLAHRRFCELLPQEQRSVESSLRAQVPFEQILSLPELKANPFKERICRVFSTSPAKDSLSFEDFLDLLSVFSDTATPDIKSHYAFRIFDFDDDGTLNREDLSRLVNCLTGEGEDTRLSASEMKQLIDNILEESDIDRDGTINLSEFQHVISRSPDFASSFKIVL

In the experiment the target is Calcium and integrin-binding protein 1 (Homo sapiens) (UniProt Q99828). Kind of experiment: Primary qHTS for Identification of Calcium Integrin Binding Protein 1 (CIB1) Competitor (AID 1508620). On activity change, negative = inhibition: top concentration of the series differs between compounds. The note with it: CIB1-GST / FITC-alphaIIb peptide fluorescence polarization; series mostly up to 114 µM. A digest of the protocol:
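Fluorescence polarization competition: GST-tagged CIB1 (1 uM final) preincubated with compound 15 min at room temperature, then FITC-labelled alphaIIb peptide (100 nM final) added. After 15 min at room temperature, polarization read at Ex 480/Em 540.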
A general note: In qHTS, concentration-response curves come from the screen itself.
For the compound `CN1C(CSCC(F)(F)F)Nc2cc(Cl)c(S(N)(=O)=O)cc2S1(=O)=O` (configuration not stated), the Potency entry is “inactive”. `CCOC(=O)c1ccc(OCCN2C[C@H](O)[C@@H](O)[C@H](O)[C@H]2CO)cc1`: the Potency entry was “inactive”. Regarding `CCOC(=O)Oc1ccc(CCNC(=O)[C@H](CCSC)NC(C)=O)cc1OC(=O)OCC`, the Potency result was “inactive”. `CC(=O)Nc1ccn(C2COC(COC(=O)c3ccccc3)O2)c(=O)n1` (configuration not stated): the Potency entry was “inactive”. Regarding `Cc1cnc(NS(=O)(=O)c2ccc(N)cc2)nc1`, the Potency result is “inactive”. In the case of `CNC(=O)c1c(I)c(NC(C)=O)c(I)c(C(=O)O)c1I`, the Potency entry is “inactive”.

On to `CC(=O)CC/C=C(\C)CC/C=C(\C)CC/C=C(\C)CCC=C(C)C`, for which the Potency result was “inactive”. As for `Nc1nnnn1-c1ccccc1`, the Potency entry is “inactive”. In the case of `Nc1nc(=O)n([C@@H]2O[C@H](CO)[C@@H](O)[C@@H]2F)cc1I`, the Potency result was “inactive”. Regarding `CC(=O)OC[C@H]1O[C@@H](OC(C)=O)[C@H](OC(C)=O)[C@@H]1OC(C)=O`, the Potency result was “inactive”.

Consider `NCCCC(N)CC(=O)NCC1NC(=O)C(CO)NC(=O)C(N)CNC(=O)C(C2CCN=C(N)N2)NC(=O)C(=CNC(N)=O)NC1=O` (stereo not drawn) (H-[Dap]S[Dap](ξβ3hOrn)[ΔAla(3-NHCONH2)][X10]; lactam 1-C; configuration not given here), for which the activity change, negative = inhibition was -1.21% [at 1.07 µM]. `O=C(CCCl)NCc1ccccc1`: the Potency entry is “inactive”.

Regarding `CC(C)(C)c1cc(C=O)cc(C(C)(C)C)c1O`, the Potency result was “inactive”. Regarding `N#CC1(c2ccc(F)cc2)CCC(=O)CC1`, the Potency result is “inactive”. Take `COC(=O)CCCCC(CCSS/C(CCO)=C(\C)N(C=O)Cc1cnc(C)nc1N)SC(C)=O` (configuration not stated): the Potency entry is “inactive”.

Consider `CCCOc1ccc2c(c1)CC[C@@H]1[C@@H]2CC[C@]2(C)C(OC)CC[C@@H]12` (some centres not stated), for which the Potency entry was “inactive”. On to `CN(C)CCCOC1(Cc2ccccc2)CCCCCC1`, for which the Potency entry is “inactive”.

As to `O=C(C1CCCCC1)N1CC(=O)N2CCCc3ccccc3C2C1` (configuration not stated), the Potency entry was “inactive”. Regarding `CCCCOC(=O)CCCCCCCCC(=O)OCCCC`, the Potency entry is “inactive”. For `CC(=O)Nc1c(I)c(NC(C)=O)c(I)c(C(=O)O)c1I`, the Potency entry was “inactive”. Same read-out and setting: as for `CN(C)[C@@H]1C(=O)C(C(N)=O)=C(O)[C@@]2(O)C(=O)C3=C(O)c4c(O)cccc4C[C@H]3C[C@@H]12`, the entry is “inactive”; as for `CC1(C)S[C@@H]2[C@H](NC(=O)C(c3ccccc3)S(=O)(=O)O)C(=O)N2[C@H]1C(=O)O` (some centres not stated), “inactive”.

As to `O=C(O)Cn1c(=O)n(Cc2ccc(Br)cc2F)c(=O)c2ccc(Cl)cc21`, the Potency result is “inactive”. For the compound `CCCC(=O)c1cc(O)c(O)cc1O`, the Potency was 112 µM (active). As to `CC(C)(C)C1CCC(CC2=C(O)c3ccccc3C(=O)C2=O)CC1` (configuration not stated), the Potency entry is “inactive”. Turning to `O=P(O)(O)OCC(O)CO` (configuration not stated), the Potency entry is “inactive”. Same read-out and setting: under `Cc1ccc(-c2ccccc2C#N)cc1` stands “inactive”. `N=C(N)c1ccc(OCCCOc2ccc(C(=N)N)cc2)cc1`: the Potency result is “inactive”. As for `CC(=O)O[C@@H]1C(=O)O[C@@H]2[C@H]1OC(=O)[C@@H]2OC(C)=O`, the Potency result was “inactive”. As for `CC(C)C[C@H](NC(=O)CNC(=O)[C@H](Cc1ccc(O)cc1)NC(=O)[C@H](CO)NC(=O)[C@H](Cc1c[nH]c2ccccc12)NC(=O)[C@H](Cc1cnc[nH]1)NC(=O)[C@@H]1CCC(=O)N1)C(=O)N[C@@H](CCCN=C(N)N)C(=O)N1CCC[C@H]1C(=O)NCC(N)=O` (stereo in doubt), the Potency entry is “inactive”. On the same count and under the same terms, under `Brc1ccccc1-c1ccccc1` stands “inactive”. Same read-out and setting: under `COC(=O)c1cc(Cl)c(NC(C)=O)cc1OC` stands “inactive”; under `NC(=O)NS(=O)(=O)c1ccc(Cl)cc1`, “inactive”. Still for that read-out and setting: as for `OC[C@]1(O)OC[C@@H](O)[C@H](O)[C@@H]1O`, the entry is “inactive”; as for `CC(C)(C)C(=O)OCOC(=O)C1N2C(=O)CC2S(=O)(=O)C1(C)C` (configuration not stated), “inactive”; as for `O=C1CC[C@H](C(=O)N2CCCCC2)N1`, “inactive”. In the case of `CCOC(=O)C(O)c1ccccc1` (configuration not stated), the Potency entry is “inactive”.

(Values after PubChem BioAssay (NCATS).)
